Screens: PubChem, The Scripps Research Institute Molecular Screening Center
PAFAH1B2 inh: blocks human PAF acetylhydrolase 1b catalytic subunit 2; P68402; AID 492953; recombinant PAFAH1B2, FP-rhodamine activity probe, fluorescence polarization; inhibition, % at 3.39 µM; 340,000 compounds, 1.2% hits;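 active = inhibition above the mean of all tested compounds plus 3 SD, cut at about 24% in these data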;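 also: 0% = enzyme with DMSO and 100% = wells lacking PAFAH1B2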
Target sequence (P68402 whole entry, looked up): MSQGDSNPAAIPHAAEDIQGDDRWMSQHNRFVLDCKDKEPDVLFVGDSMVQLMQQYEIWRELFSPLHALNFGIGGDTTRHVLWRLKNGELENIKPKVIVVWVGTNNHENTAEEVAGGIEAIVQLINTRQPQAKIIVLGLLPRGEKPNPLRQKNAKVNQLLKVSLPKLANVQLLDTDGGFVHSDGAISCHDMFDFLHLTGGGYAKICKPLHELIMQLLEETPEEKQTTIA
pPAFAH FP inh: inhibitors of human plasma PAF acetylhydrolase (pPAFAH) | Q13093 | recombinant pPAFAH, FP-rhodamine probe fluorescence polarization | inhibition, % at 3.39 µM | 330,000 compounds, 1.5% hits | AID 463082;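 active = inhibition above the mean inhibition across the screen plus 3 SD, cut at about 25% in these data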;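 also: inhibitors block binding of the rhodamine activity-based probe so polarization drops; 0% = enzyme with DMSO and 100% = wells lacking pPAFAH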
Target sequence (Q13093 whole entry, looked up): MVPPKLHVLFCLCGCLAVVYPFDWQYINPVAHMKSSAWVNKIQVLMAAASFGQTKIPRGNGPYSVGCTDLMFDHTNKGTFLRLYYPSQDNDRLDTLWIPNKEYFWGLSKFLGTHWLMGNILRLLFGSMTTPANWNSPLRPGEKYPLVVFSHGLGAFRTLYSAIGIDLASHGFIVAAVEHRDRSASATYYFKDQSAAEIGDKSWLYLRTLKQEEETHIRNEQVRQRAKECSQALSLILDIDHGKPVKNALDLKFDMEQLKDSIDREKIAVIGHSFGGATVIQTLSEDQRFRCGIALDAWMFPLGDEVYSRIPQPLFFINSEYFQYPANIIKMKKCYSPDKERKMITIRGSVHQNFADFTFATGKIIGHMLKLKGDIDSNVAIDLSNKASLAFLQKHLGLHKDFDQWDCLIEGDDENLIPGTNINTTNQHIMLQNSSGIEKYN
PP5 inh: inhibitors of human protein phosphatase 5 (PP5) | P53041 | purified PP5c, OMFP substrate fluorescence | inhibition, % at 6.7 µM | 320,000 compounds, 0.18% hits | AID 1987;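 active = inhibition above the campaign's mean inhibition across all tested compounds plus 3 SD, cut at about 9.5% in these data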;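 also: 0% = DMSO only and 100% = 100 µM cantharidin control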
PP1 inh: PP1-alpha (human) inhibition in PP5 counter-screen | P62136 | purified PP1alpha, OMFP fluorescence | inhibition, % at 6.7 µM | 320,000 compounds, 0.9% hits | AID 2235;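 active = inhibition above the mean inhibition of all tested compounds plus 3 SD, computed separately for each screening campaign, cut at about 15% in these data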
PAFAH2 FP inh: PAFAH2 (human) inhibition. recombinant PAFAH2, FP-rhodamine activity probe, fluorescence polarization. inhibition, % at 3.39 µM. 340,000 compounds, 0.99% hits;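 active = inhibition above the mean over all tested compounds plus 3 SD, cut at about 30% in these data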;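 also: inhibitors block probe labeling of enzyme so polarization drops; 0% = enzyme with DMSO and 100% = wells lacking PAFAH2 protein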
PAFAH1B3 FP inh: inhibitors of human PAFAH1B3 | Q15102 | recombinant PAFAH1B3, FP-rhodamine probe, fluorescence polarization | inhibition, % at 3.39 µM | 340,000 compounds, 0.28% hits;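 active = inhibition above the screen-wide average of all tested compounds plus 3 SD, cut at about 25% in these data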;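 also: 0% = enzyme with DMSO only and 100% = wells lacking PAFAH1B3 protein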
An asterisk follows results filed as active; . = no result given. An excerpt weighted towards active compounds, which were near 3.4% of everything screened.

SMILES | PAFAH1B2 inh | pPAFAH FP inh | PP5 inh | PP1 inh | PAFAH2 FP inh | PAFAH1B3 FP inh
O=C(Oc1oc(-c2ccco2)nc1C=Nc1ccc(Cl)cc1)c1ccco1 | 9 | 26* | 0 | -2 | 48* | 11
COc1cc(C(=S)N2CCOCC2)ccc1OS(=O)(=O)c1ccc(C)cc1 | 2 | 2 | 4 | -1 | 5 | 8
CN1CCN(S(=O)(=O)c2ccc(Sc3nnnn3-c3ccccc3)c([N+](=O)[O-])c2)CC1 | 38* | -1 | -5 | 11 | 10 | 9
Cc1nnc(NC(=O)C23CC4CC(C)(CC(C)(C4)C2)C3)s1 | 26* | 0 | 3 | 1 | -1 | 1
CCCCOc1cccc(NC(=O)CSc2nncn2C)c1 | 0 | -5 | 2 | 1 | 2 | 5
O=C(CSc1nnc(COc2ccc(Cl)cc2)o1)NC1CC2CCC1C2 (stereo not drawn) | 24* | 10 | 4 | 0 | 2 | 5
COC(=O)c1ccccc1NC(=O)NCCc1ccc(OC)c(OC)c1 | -3 | 4 | -1 | 1 | 1 | 3
O=[N+]([O-])c1ccc(N/N=C\c2cccn2-c2ccccc2)nc1 | 6 | 29* | 4 | 4 | -2 | 0
COC(=O)c1cc(-c2ccc(S(=O)(=O)N3CCCC(C)C3)cc2)c(C(F)(F)F)s1 (stereo not drawn) | 0 | -1 | 2 | -1 | 2 | 0
CCOC(=O)c1ccc(NC(=O)C2CCN(C(=O)c3ccc(OC)c(OC)c3)CC2)cc1 | 3 | 29* | 2 | 3 | -1 | -3
Cc1cccc(NC(=O)CN2C(=O)N/C(=C/c3cc(C)n(-c4cccnc4)c3C)C2=O)c1 | -1 | 10 | -1 | 10 | 6 | -6
Cc1cc(O)c(C(=O)/C=C/c2ccc(Cl)cc2)c(=O)o1 | 3 | 27* | -9 | 17* | 7 | 9
Cc1ccc(Sc2ccc(NC(=O)CCN3C(=O)NC4(CCCC4)C3=O)cc2)c(C)c1 | 7 | 32* | 6 | 4 | 38* | 2
Cc1cnc(C(=O)OCC(=O)Nc2ccc(C)c(S(=O)(=O)N3CCOCC3)c2)cn1 | 3 | -4 | . | . | -1 | 14
Cc1ccccc1CSc1ncnc2ccccc12 | 4 | 32* | 5 | -2 | -2 | 6
CCOC(=O)c1cc(S(=O)(=O)NCc2ccc3c(c2)OCO3)cn1C | 10 | 0 | 0 | -5 | 4 | 10
CSCCC(NS(=O)(=O)c1c(Cl)cccc1Cl)C(=O)O (stereo not drawn) | -2 | -3 | -6 | 4 | 2 | 3
Cc1ccccc1NS(=O)(=O)c1ccc(OCCNS(C)(=O)=O)cc1 | -6 | 32* | 0 | -2 | 0 | 1
O=C(NCCS(=O)(=O)c1ccc(Br)cc1)c1ccccc1 | 6 | 3 | -3 | 0 | -9 | 7
O=C(CCC(=O)Nc1ccccc1)N/N=C/c1ccncc1 | 1 | 4 | 1 | 0 | -8 | 6
O=C(Nc1ccccc1Sc1ccccc1)c1ccccc1F | -3 | 31* | 1 | 2 | 1 | 9
O=C(NN=C1CCCC1)c1cc(Br)ccc1O | 2 | 30* | 0 | -2 | 5 | 1
Cc1cc(=O)oc2c3c(cc(OCC(=O)NC(Cc4ccc(Cl)cc4)C(=O)O)c12)OC(C)(C)CC3 (stereo not drawn) | 58* | 27* | 0 | -2 | 33* | 4
Cc1ccccc1S(=O)(=O)Cc1ccc(C(=O)NCCCN2CCN(C)CC2)o1 | -1 | 3 | 2 | 1 | -4 | 7
O=C(CN1CCN(c2ccccc2O)CC1)Nc1ccc([N+](=O)[O-])cc1Br | 0 | 11 | 3 | -3 | 5 | 2
SMILES | PAFAH1B2 inh | pPAFAH FP inh | PP5 inh | PP1 inh | PAFAH2 FP inh | PAFAH1B3 FP inh
CC1=[N+](C)N(c2ccccc2)C(=O)C1N=Cc1ccc(Cl)cc1 (stereo not drawn) | 2 | 2 | -2 | -4 | -5 | 2
COc1ccc(S(=O)(=O)/N=C2\C=C(Nc3ccc(O)cc3)C(=O)c3ccccc32)cc1 | 25* | 26* | 7 | 3 | 43* | 70*
Cc1ccc(/C=C2\SC(N3CCN(C(c4ccccc4)c4ccccc4)CC3)=NC2=O)o1 | -3 | 27* | 2 | 17* | 4 | -3
Cc1ccc(S(=O)(=O)Oc2ccc(C3C4=C(CCCC4=O)N(CCC(=O)O)C4=C3C(=O)CCC4)cc2Cl)cc1 | 39* | 2 | 1 | -3 | 6 | 3
COc1ccccc1N=c1oc2cc(O)ccc2cc1C(=O)NCC1CCCO1 (stereo not drawn) | 1 | 26* | 2 | -3 | 0 | 7
CC(O)CN=c1cc(-c2ccccc2)oc2ccc(Cl)cc12 (stereo not drawn) | -11 | 8 | -1 | 0 | -3 | 8
COc1cccc(CN2CCNC(=O)C2CC(=O)NCCCC2CCCC2)c1OC (stereo not drawn) | 4 | 8 | 3 | -1 | -3 | -3
CCN(CC)c1ccc(C=Nc2ccc(C)cc2C)c(O)c1 | 0 | 3 | 1 | 1 | 2 | 4
CC(=O)Nc1nonc1NC(C)=O | 7 | 3 | -1 | -1 | -2 | 8
C[C@@H]1CN([C@H](C)CO)C(=O)c2cccc(NC(=O)Nc3ccc(F)cc3)c2O[C@H]1CN(C)C(=O)Nc1ccc(C(F)(F)F)cc1 | 50* | -9 | . | . | 0 | 6
CCOC(=O)N/N=C/c1cc(OC)c(O)c(OC)c1 | 8 | -2 | -2 | 1 | 8 | -1
Cc1cc(N2CCOCC2)ccc1/C=C1\NC(=O)N(CC(=O)Nc2ccc(F)cc2)C1=O | -5 | 4 | 2 | 9 | -6 | 4
O=C(/C=C(\O)c1ccc(Cl)cc1)C(=O)NNC(=O)C(O)(c1ccccc1)c1ccccc1 | 19 | 27* | 4 | 14 | 2 | 8
FC(F)(F)c1cccc(N2CCN(C(=S)NCC3CCCO3)CC2)c1 (stereo not drawn) | 5 | 30* | 5 | 0 | 3 | 7
COc1cccc(C(=O)NN2CC(O)=C(c3nc(C)cs3)C2=N)c1 | 7 | 4 | -1 | -1 | 0 | 4
COc1ccc(C2CC(c3ccc(Cl)cc3)Nc3nc(NC(=O)c4ccco4)nn32)cc1 (stereo not drawn) | -1 | . | . | . | 2 | 4
CC(=O)c1c(C)[nH]c(C(=O)N2CC(C)CC(C)C2)c1C (stereo not drawn) | 4 | 5 | 1 | 0 | 0 | 5
O=C(O)c1ccc(Nc2nc(-c3ccccc3)cs2)cc1 | 25* | 8 | 3 | 0 | 14 | 8
Cc1cc(C(C)(C)C)cc(S(=O)(=O)Nc2cccc(C(=O)O)c2)c1C | 30* | 3 | 3 | 13 | 3 | 6
CCCCOc1ccc(S(=O)(=O)NC(=O)NCc2ccc(OCCC)cc2)cc1 | 42* | 8 | -1 | -4 | 5 | 3
Cc1cc(=O)[nH]c2ccc(S(=O)(=O)Nc3ccccc3)cc12 | 5 | 26* | -3 | -3 | 6 | 7
Cc1ccc(-c2cc(C(=O)N/N=C/c3c(C)nn(-c4ccccc4)c3C)n[nH]2)s1 | -4 | . | . | . | -23 | -21
C[C@@H]1CN([C@H](C)CO)C(=O)c2cc(NS(=O)(=O)c3ccc(F)cc3)ccc2O[C@@H]1CN(C)Cc1ccc(Cl)c(Cl)c1 | 25* | 29* | . | . | 10 | 7
Cc1cccc(NC(=O)c2nc(-c3ccccc3)n(-c3ccccc3)n2)c1C | -1 | 4 | 3 | 1 | 13 | 4
Cc1cc2cc(C)c3nnc(SCC(=O)N4CCN(C(=O)c5ccco5)CC4)n3c2cc1C | 6 | 1 | 0 | 1 | 2 | 4
